Bioassay records as filed in PubChem BioAssay.
Tau FP inhib: blocks human tau fibril formation measured by polarization; K18 P301L tau heparin fibrillization, Alexa594 FP, 6 h; 280,000 tested, 0.39% active; Potency, µM (doses to about 57.7 µM), without a hit: at the highest dose activity, negative = inhibition, usual class: inhibitors; AID 1468; further: nearly all actives have a fitted effect of over 55% in size
Target sequence (P10636 561-689 P618L limits assumed): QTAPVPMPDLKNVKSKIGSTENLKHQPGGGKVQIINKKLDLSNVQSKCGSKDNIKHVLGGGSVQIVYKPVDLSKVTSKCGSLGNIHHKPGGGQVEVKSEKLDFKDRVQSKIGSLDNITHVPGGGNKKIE
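Compound effects on tau fibrillization are measured by Alexa 594 fluorescence polarization (ex 555, em 632 nm). K18 P301L tau is used at 15 uM with 0.24 uM labeled tracer, and 20 uM heparin induces aggregation over 6 hr at 37 C.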
Tau fluor cs: counter-screen for tau fibril formation inhibitors | 280,000 tested, 0.93% active | Potency, µM (titrated, usually from 57.7 µM), inactives show at the highest dose activity change, negative = decrease | AID 1463 | tau K18 P301L Alexa594 fluorescence, heparin fibrillization; further: nearly all actives have a fitted effect of over 55% in size
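Human K18 P301L tau (15 uM unlabeled plus 0.24 uM Alexa 594-labeled, final) in 100 mM sodium acetate pH 7 was mixed with compound and 20 uM heparin and incubated 6 hr at 37 C.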
TexasRed fluor: Texas Red fluorescence interference in TRb-SRC2 counter-screen; Potency, µM (series often up to 106 µM), without a hit: at the top dose fluorescence change, negative = quenching; 280,000 tested, 0.29% active; AID 1479; TRb/SRC2 Texas Red total fluorescence interference; active means well fitted curve in either direction with a large enough effect; inconclusive means small, poorly fitted or top-dose-only effect
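Human TRb ligand-binding domain at 0.6 uM with 20 nM Texas Red SRC2 peptide in Tris buffer containing 1 uM T3 and 5% DMSO, incubated with compound 5 h at ambient temperature. Total fluorescence (555/632 nm) calculated as parallel + 2 × perpendicular.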
Tau fibril ThT: blocks human tau fibril formation measured by thioflavin T | P10636 | recombinant tau K18 P301L (four-repeat tau fragment), heparin-induced fibrillization, ThT fluorescence | Potency, µM (top dose mostly 57.4 µM), for inactives: at the highest dose activity, negative = inhibition, hits mostly inhibitors | 270,000 tested, 2.1% active; further: nearly all actives have a fitted effect of over 55% in size
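Recombinant human tau K18 fragment […] carrying P301L, 15 uM unlabeled plus 0.24 uM Alexa 594-labeled, was fibrillized with 20 uM heparin in 100 mM sodium acetate pH 7 for 6 hr at 37 C; 30 uM ThT fluorescence read after 1 hr.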
RGS12 GoLoco inh: RGS12 GoLoco-Gai1 interaction inhibition; P63096; Gai1:RGS12 GoLoco peptide FP, rhodamine, 10 min; 230,000 tested, 0.44% active; Potency, µM (titrated, usually from 61.6 µM), for inactives: at the top dose activity, negative = inhibition, usual class: inhibitors; active means well fitted inhibition curve with a large enough effect, not every such curve was filed as active; inactive means no such curve, though single readings can be large or run the other way; further: nearly all actives have a fitted effect of over 30% in size
Target sequence (P63096 whole entry, looked up): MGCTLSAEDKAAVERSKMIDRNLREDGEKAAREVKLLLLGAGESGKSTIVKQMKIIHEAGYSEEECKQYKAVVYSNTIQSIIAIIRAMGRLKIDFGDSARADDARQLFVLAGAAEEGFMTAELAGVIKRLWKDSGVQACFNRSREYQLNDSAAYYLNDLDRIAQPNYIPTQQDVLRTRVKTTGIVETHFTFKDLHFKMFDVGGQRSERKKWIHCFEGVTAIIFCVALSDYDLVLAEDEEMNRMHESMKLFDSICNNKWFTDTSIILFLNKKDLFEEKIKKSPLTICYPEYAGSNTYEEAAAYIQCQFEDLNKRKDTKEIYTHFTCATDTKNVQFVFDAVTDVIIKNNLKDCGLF
TRb SRC2 PPI: inhibitors of human thyroid hormone receptor beta-SRC2 interaction | P10828 | TRbeta-SRC2 peptide binding, fluorescence polarization; receptor liganded with 1 µM T3 | Potency, µM (top dose mostly 106 µM), inactives show at the top dose activity change, negative = inhibition, most hits filed as inhibitors | 280,000 tested, 0.065% active | AID 1469;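 further: plate controls were bound peptide for no effect and peptide without receptor for full effect; nearly all actives have a fitted effect of over 50% in size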
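A fluorescence polarization screen tested compounds at multiple concentrations against complex formation between 0.6 uM TRb ligand-binding domain and 20 nM Texas Red SRC2 peptide, with 1 uM T3 present; readout after 5 hr.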
* = called active by the depositor; ? = inconclusive; / = not tested or not shown; ! = repeats disagree; [ ] = dose if it differs, or a comment. This is a sample that favours compounds with a hit; in the whole collection about 3.2% have one here. Unless noted, the call rests on the fitted dose curve; in most records, active means well fitted curve in the direction sought with a large enough effect; inconclusive means small, poorly fitted or top-dose-only effect, or another doubt; inactive means no such curve, though single readings can be large; an effect the other way counts as inactive or inconclusive. Unless noted, on the % scale 0 is the no-effect control and ±100 the full control effect; potency means the concentration at half of the fitted maximal effect.

SMILES | Tau FP inhib | Tau fluor cs | TexasRed fluor | Tau fibril ThT | RGS12 GoLoco inh | TRb SRC2 PPI
O=c1cc(-c2ccc(O)c(-c3c(O)cc(O)c4c(=O)cc(-c5ccc(O)cc5)oc34)c2)oc2cc(O)cc(O)c12 | ? | ? | -26% | 14µM* | 9% | ?
CCCN1C(=O)C2(c3ccccc31)c1c(oc3ccc(F)cc3c1=O)C(=O)N2CCCOC(C)C (stereo unspecified) | -10% | -23% | 3.5µM*[quencher] | -17% | / | ?
Cc1cccc(NC(=O)c2nc[nH]c2C(=O)N[C@@H](Cc2ccccc2)C(=O)OCc2ccccc2)c1 | 11µM* | ? | -1% | ? | 3% | 8%
O=C(c1ccc(Cl)cc1)c1ccc(Cl)cc1 | / | / | -1%[201 µM] | / | / | 0%[201 µM]
O=C(NCc1cc(F)cc2c1OCCO2)[C@H]1C[C@@H]1[C@H](NP(=O)(c1ccccc1)c1ccccc1)c1ccccc1 | 2% | -7% | -1% | -10% | 2% | 3%
Cc1ccc(SCC(CC(C)C)N2CCN(C)CCC2=O)cc1 (stereo unspecified) | / | / | 0% | / | / | 2%
C=CCNC(=S)N/N=C/c1ccc(-c2ccc(OC)cc2)o1 | 9% | 20µM*[quencher] | -1% | ? | 3% | 1%
Cc1cc2c(cc1C)CSC(c1ccc3ccccc3c1O)SC2 | -2% | ? | -3% | -18% | 13% | 3%
O=C1NC(=O)c2cc(Nc3ccccc3)c(Nc3ccccc3)cc21 | 0% | 14µM*[quencher] | -5% | 14µM* | 13% | -4%
CCNC(=O)c1c(N)sc2c1CCCCC2 | ? | -19% | 5% | 32µM* | 25% | -4%
Cc1ccc(/C=C/C(=O)c2ccccc(=O)c2O)c(C)c1 | -4% | -10% | 0% | ? | 3% | -12%
NC(=O)c1c(NC(NC(=O)c2ccco2)C(=O)c2ccc(Cl)cc2)sc2c1CCCC2 (stereo unspecified) | -9% | ? | -3% | 25µM* | 11% | -17%
CCOC(=O)/C=C/CCCC=O | ? | -20% | -3% | -14% | 2% | 10%
CC1CC=CC2C1C(=O)N(Cc1ccccc1)C2c1ccc(/C=C/c2ccccc2)cc1F (stereo unspecified) | / | / | 0% | / | / | -1%
Cn1c(=O)c(Nc2ccc(O)cc2)c2c3c(cccc31)C(=O)c1ccccc1-2 | ? | 14µM*[quencher] | -5% | 7.9µM* | -18% | -4%
CN1CCN(NS(=O)(=O)c2ccc(Cl)s2)CC1 | ? | -25% | 1% | 18µM* | 3% | 2%
O=C(CNc1ccc2ccccc2c1)N/N=C/c1ccc([N+](=O)[O-])o1 | 2% | 14µM*[quencher] | -2%[53 µM] | ? | 4% | -5%[53 µM]
O=C1Nc2ccccc2/C1=N\N=C\C1=C(N2CCOCC2)C(=C\c2ccccc2)/CC1 | ? | ? | -1% | 7.1µM* | 15% | 7%
O=C(O)C1NCCN(C(=O)c2ccc3c(ccc4ccccc43)c2)C1C(=O)O (stereo unspecified) | / | / | -3% | / | / | 5%
